The whole screen tested about 5,500 compounds, of which about 2,000 (36%) were called active. Inconclusive results (about 18%) are left out. Cut-off read from the data, not from the text of the source: active = normalized growth mostly below about 0.91 (no sharp cut-off); inconclusive = no clear call, values can overlap the other calls; inactive = mostly above about 0.92. The list shows a part of the results.
Assay: chemical genetic growth profiling, strain panel (AID 1159580);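 note: tested at 20 µM; growth read once vehicle control cultures reached saturation at 30 °C; 1 = growth at the plate median or of vehicle wells; lower values mean less growth of the strain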
Conditions: growth OD

Measured: normalized growth

CC(C)c1c(O)c(-c2cc3c(c(C(C)C)c2O)CCC2C(C)(C)CCC[C@]32C)cc2c1CCC1C(C)(C)CCC[C@]21C (some centres not stated)
inactive: S. cerevisiae deletion strains, locus YJR075W, strain HOC1, active compounds read low 1.01 | S. cerevisiae deletion strains, locus YKL009W, strain mrt4, active compounds read low 1.06 | S. cerevisiae deletion strains, locus YKL068W, active compounds read low 1.01 | S. cerevisiae deletion strains, locus YKL085W, strain MDH1 (second series), active compounds read low 1.07 | S. cerevisiae deletion strains, locus YKL085W, strain MDH1, active compounds read low 1.07 | S. cerevisiae deletion strains, locus YKL160W, strain elf1, active compounds read low 0.984 | S. cerevisiae deletion strains, locus YKL190W, strain CNB1, active compounds read low 1.01 | S. cerevisiae deletion strains, locus YKR001C, strain vps1, active compounds read low 1.03 | S. cerevisiae deletion strains, locus YKR026C, strain gcn3, active compounds read low 0.993 | S. cerevisiae deletion strains, locus YKR091W, strain srl3, active compounds read low 0.971 | S. cerevisiae deletion strains, locus YLL001W, strain dnm1, active compounds read low 1.01 | S. cerevisiae deletion strains, locus YLL026W, active compounds read low 0.997 | S. cerevisiae deletion strains, locus YLL041C, strain sdh2, active compounds read low 1.02 | S. cerevisiae deletion strains, locus YLR027C, strain aat2, active compounds read low 0.983 | S. cerevisiae deletion strains, locus YLR039C, strain RIC1, active compounds read low 1.07 | S. cerevisiae deletion strains, locus YLR058C, strain SHM2, active compounds read low 1.02 | S. cerevisiae deletion strains, locus YLR102C, strain apc9, active compounds read low 1.02 | S. cerevisiae deletion strains, locus YLR113W, strain HOG1, active compounds read low 0.996 | S. cerevisiae deletion strains, locus YLR221C, strain rsa3, active compounds read low 1.02 | S. cerevisiae deletion strains, locus YLR258W, strain gsy2, active compounds read low 0.974 | S. cerevisiae deletion strains, locus YLR262C, strain YPT6 (second series), active compounds read low 0.987 | S. cerevisiae deletion strains, locus YLR262C, strain YPT6, active compounds read low 1.05 | S. cerevisiae deletion strains, locus YLR268W, strain sec22, active compounds read low 1.01 | S. cerevisiae deletion strains, locus YLR320W, strain mms22, active compounds read low 1.02 | S. cerevisiae deletion strains, locus YLR330W, strain CHS5, active compounds read low 1.01 | S. cerevisiae deletion strains, locus YLR342W, strain FKS1 (second series), active compounds read low 1.04 | S. cerevisiae deletion strains, locus YLR342W, strain FKS1, active compounds read low 0.99 | S. cerevisiae deletion strains, locus YLR357W, strain rsc2, active compounds read low 0.976 | S. cerevisiae deletion strains, locus YLR370C, strain arc18, active compounds read low 0.982 | S. cerevisiae deletion strains, locus YLR371W, strain rom2, active compounds read low 1.02 | S. cerevisiae deletion strains, locus YLR384C, strain iki3, active compounds read low 0.972 | S. cerevisiae deletion strains, locus YLR418C, strain cdc73, active compounds read low 1.01 | S. cerevisiae deletion strains, locus YML016C, strain PPZ1, active compounds read low 1.02 | S. cerevisiae deletion strains, locus YML032C, strain rad52, active compounds read low 1.03 | S. cerevisiae deletion strains, locus YML120C, strain ndi1, active compounds read low 1 | S. cerevisiae deletion strains, locus YML124C, strain tub3, active compounds read low 1.01 | S. cerevisiae deletion strains, locus YMR058W, strain fet3, active compounds read low 0.982 | S. cerevisiae deletion strains, locus YMR078C, strain ctf18, active compounds read low 1.01 | S. cerevisiae deletion strains, locus YMR125W, strain sto1, active compounds read low 0.968 | S. cerevisiae deletion strains, locus YMR129W, active compounds read low 0.98 | S. cerevisiae deletion strains, locus YMR205C, strain PFK2, active compounds read low 0.973 | S. cerevisiae deletion strains, locus YMR223W, strain ubp8, active compounds read low 1.03 | S. cerevisiae deletion strains, locus YMR231W, strain pep5, active compounds read low 1.04 | S. cerevisiae deletion strains, locus YMR263W, strain SAP30, active compounds read low 1.02 | S. cerevisiae deletion strains, locus YMR307W, strain GAS1, active compounds read low 1.03 | S. cerevisiae deletion strains, locus YNL067W, strain RPL9B, active compounds read low 1.02 | S. cerevisiae deletion strains, locus YNL071W, strain lat1, active compounds read low 0.995 | S. cerevisiae deletion strains, locus YNL128W, strain TEP1, active compounds read low 1.01 | S. cerevisiae deletion strains, locus YNL153C, strain GIM3, active compounds read low 0.998 | S. cerevisiae deletion strains, locus YNL183C, strain NPR1, active compounds read low 0.946 | S. cerevisiae deletion strains, locus YNL209W, strain ssb2, active compounds read low 0.986 | S. cerevisiae deletion strains, locus YNL233W, strain BNI4, active compounds read low 0.999 | S. cerevisiae deletion strains, locus YNL248C, strain rpa49, active compounds read low 0.953 | S. cerevisiae deletion strains, locus YNL250W, strain rad50, active compounds read low 1.02 | S. cerevisiae deletion strains, locus YNL271C, strain bni1, active compounds read low 1.03 | S. cerevisiae deletion strains, locus YNL298W, strain CLA4, active compounds read low 1.03 | S. cerevisiae deletion strains, locus YNL307C, strain MCK1, active compounds read low 1.04 | S. cerevisiae deletion strains, locus YNL322C, strain KRE1 (second series), active compounds read low 0.963 | S. cerevisiae deletion strains, locus YNL322C, strain KRE1, active compounds read low 1.02 | S. cerevisiae deletion strains, locus YNR049C, strain mso1, active compounds read low 0.963 | S. cerevisiae deletion strains, locus YNR052C, strain pop2, active compounds read low 1.02 | S. cerevisiae deletion strains, locus YOL006C, strain TOP1, active compounds read low 1.06 | S. cerevisiae deletion strains, locus YOL012C, strain htz1 0.995 | S. cerevisiae deletion strains, locus YOL147C, strain pex11, active compounds read low 1.01 | S. cerevisiae deletion strains, locus YOR001W, strain rrp6, active compounds read low 1.02 | S. cerevisiae deletion strains, locus YOR061W, strain CKA2, active compounds read low 1.02 | S. cerevisiae deletion strains, locus YOR069W, strain VPS5, active compounds read low 1.01 | S. cerevisiae deletion strains, locus YOR070C, strain gyp1, active compounds read low 0.989 | S. cerevisiae deletion strains, locus YOR080W, strain dia2, active compounds read low 0.953 | S. cerevisiae deletion strains, locus YOR083W, strain WHI5, active compounds read low 0.997 | S. cerevisiae deletion strains, locus YOR106W, strain vam3, active compounds read low 0.985 | S. cerevisiae deletion strains, locus YOR136W, strain idh2, active compounds read low 1.01 | S. cerevisiae deletion strains, locus YOR144C, strain elg1, active compounds read low 1.01 | S. cerevisiae deletion strains, locus YOR184W, strain ser1, active compounds read low 1.04 | S. cerevisiae deletion strains, locus YOR231W, strain MKK1, active compounds read low 0.958 | S. cerevisiae deletion strains, locus YOR265W, strain rbl2, active compounds read low 1 | S. cerevisiae deletion strains, locus YOR270C, strain vph1, active compounds read low 1 | S. cerevisiae deletion strains, locus YOR290C, strain snf2, active compounds read low 0.957 | S. cerevisiae deletion strains, locus YOR316C, strain cot1, active compounds read low 1.02 | S. cerevisiae deletion strains, locus YPL051W, strain arl3, active compounds read low 0.999 | S. cerevisiae deletion strains, locus YPL055C, strain LGE1, active compounds read low 1.02 | S. cerevisiae deletion strains, locus YPL078C, strain atp4, active compounds read low 0.986 | S. cerevisiae deletion strains, locus YPL106C, strain sse1, active compounds read low 0.948 | S. cerevisiae deletion strains, locus YPL240C, strain hsp82, active compounds read low 0.996 | S. cerevisiae deletion strains, locus YPL241C, strain CIN2, active compounds read low 1.02 | S. cerevisiae deletion strains, locus YPL256C, strain CLN2, active compounds read low 0.949 | S. cerevisiae deletion strains, locus YPR119W, strain clb2, active compounds read low 1.01 | S. cerevisiae deletion strains, locus YPR141C, strain kar3, active compounds read low 1.02 | S. cerevisiae deletion strains, locus YPR163C, strain tif3, active compounds read low 1.01 | S. cerevisiae deletion strains, locus YPR167C, strain met16, active compounds read low 1.02 | S. cerevisiae deletion strains, strain wtn01, active compounds read low 1.02 | S. cerevisiae strains, strain wild type, active compounds read low 1.02
